Hit rate of the full screen: of about 3,200 compounds, about 300 (9.4%) showed activity. This is one part of a sample in which actives are shown more often than they occur.
Test system: A673/TR/shEF
Experiment: cell viability (LOESS-normalised, relative to median of negative controls) (log2 ratio); higher = more viable cells (less compound effect), active = hit call of the paper (over 3 MAD below the median)
Details: treatment time: 72 h
Method in brief: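 A673/TR/shEF Ewing sarcoma cells were plated at 1,500 per well in 384-well plates and cultured with or without doxycycline, added 24 h before compounds, to induce EWS-FLI1 shRNA knockdown. Library compounds at two or more concentrations, alongside DMSO controls, were applied for three days. Cell viability was measured by CellTiter-Glo luminescence on an Envision reader. Readings were LOESS-corrected per plate, divided by the median of negative controls and log2-transformed, and hits were wells lying at least three median absolute deviations from the median of all screened wells.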

[1] = 0.25 µM, library screen: screen1, EWS-FLI1 expression: high (no doxycycline)
[2] = 0.25 µM, library screen: screen1, EWS-FLI1 expression: low (doxycycline-induced shRNA knockdown)
[3] = 2.5 µM, library screen: screen1, EWS-FLI1 expression: high (no doxycycline)
[4] = 2.5 µM, library screen: screen1, EWS-FLI1 expression: low (doxycycline-induced shRNA knockdown)
[5] = 0.25 µM, library screen: screen2, EWS-FLI1 expression: high (no doxycycline)
[6] = 0.25 µM, library screen: screen2, EWS-FLI1 expression: low (doxycycline-induced shRNA knockdown)
[7] = 2.5 µM, library screen: screen2, EWS-FLI1 expression: high (no doxycycline)
[8] = 2.5 µM, library screen: screen2, EWS-FLI1 expression: low (doxycycline-induced shRNA knockdown)

Measured: cell viability (log2)

CC1=C(Cl)C(O)=C(Cl)C(=O)C12Oc1cc(O)c(Cl)c(C)c1C2=O (stereo not drawn)
inactive: [1] 0.065 | [2] 0.0174 | [3] 0.111 | [4] 0.157

CC(=O)OC12CCCC(C)(CCC3C1CC3(C)C)C2 (stereo not drawn)
inactive: [1] 0.0248 | [2] -0.0723 | [3] 0.116 | [4] -0.0213

CC(=O)OC1(C)CCC23CC1C(C)(C)[C@@H]2CC[C@H]3C (stereo partly drawn)
inactive: [1] 0.0148 | [2] 0.0289 | [3] 0.15 | [4] 0.0585

Cc1nc(N)sc1-c1ccnc(Nc2ccc(N3CCOCC3)cc2)n1
active: 2.8 µM, library screen: screen3, EWS-FLI1 expression: high (no doxycycline) -0.219 | 8.3 µM, library screen: screen3, EWS-FLI1 expression: high (no doxycycline) -0.377 | 25 µM, library screen: screen3, EWS-FLI1 expression: high (no doxycycline) -0.478 | 25 µM, library screen: screen3, EWS-FLI1 expression: low (doxycycline-induced shRNA knockdown) -0.719
inactive: 0.103 µM, library screen: screen3, EWS-FLI1 expression: high (no doxycycline) 0.0411 | 0.103 µM, library screen: screen3, EWS-FLI1 expression: low (doxycycline-induced shRNA knockdown) 0.00948 | 0.308 µM, library screen: screen3, EWS-FLI1 expression: high (no doxycycline) 0.0424 | 0.308 µM, library screen: screen3, EWS-FLI1 expression: low (doxycycline-induced shRNA knockdown) 0.0424 | 0.926 µM, library screen: screen3, EWS-FLI1 expression: high (no doxycycline) -0.0206 | 0.926 µM, library screen: screen3, EWS-FLI1 expression: low (doxycycline-induced shRNA knockdown) 0.0867 | 2.8 µM, library screen: screen3, EWS-FLI1 expression: low (doxycycline-induced shRNA knockdown) 0.0313 | 8.3 µM, library screen: screen3, EWS-FLI1 expression: low (doxycycline-induced shRNA knockdown) -0.083

COc1cccc(CN2CCN(Cc3cccc([N+](=O)[O-])c3)CC2)c1
inactive: [1] 0.0814 | [2] 0.112

CC(C)c1c(O)ccc2c1CC[C@H]1[C@@](C)(CO)CCC[C@]21C
inactive: [1] 0.0632 | [2] 0.204 | [3] 0.124 | [4] 0.239

COc1ccc(NC(=O)/C(=C/c2cccs2)NC(=O)c2cccs2)cc1
inactive: [1] 0.0675 | [2] 0.0437 | [3] 0.0662 | [4] 0.0201

COC(=O)Nc1nc2ccc(C(=O)c3ccccc3)cc2[nH]1
active: [3] -1.65 | [4] -0.988 | [7] -2.05 | [8] -0.641 | 25 µM, library screen: screen2, EWS-FLI1 expression: high (no doxycycline) -3.34 | 25 µM, library screen: screen2, EWS-FLI1 expression: low (doxycycline-induced shRNA knockdown) -1
inactive: 0.025 µM, library screen: screen2, EWS-FLI1 expression: high (no doxycycline) 0.179 | 0.025 µM, library screen: screen2, EWS-FLI1 expression: low (doxycycline-induced shRNA knockdown) 0.0844 | [1] 0.0977 | [2] 0.025 | [5] 0.114 | [6] 0.0886

CC(C(=O)O)c1ccc(C(=O)c2cccs2)cc1 (stereo not drawn)
inactive: [1] 0.0835 | [2] 0.0129 | [3] 0.155 | [4] -0.0021

COC(=O)Nc1nc2ccc(C(=O)c3cccs3)cc2[nH]1
active: [1] -0.83 | [2] -0.22 | [5] -1.12 | [6] -0.105 | [3] -3.46 | [4] -1.25 | [7] -2.04 | [8] -0.699
